Results as given in PubChem BioAssay AID588405 (Sanford-Burnham Center for Chemical Genomics, 2011).
Out of some 360,000 compounds screened, about 6,200 (1.7%) were called active. The sample holds actives, similar compounds and a random draw of the others, so the mix is not that of the screen.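 Rule for the calls: active = inhibition of at least 50% at 20 µM; inactive = the rest.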

Test: inhibition of PEG-3 promoter activity – cell-based, HeLa, luciferase luminescence, primary screen (AID 588405)
Settings: HeLa PEG-Prom luciferase reporter, overnight, at 20 µM, stronger effect = higher value

inhibition, active:
CN(C)CCNC(=O)c1ccc(-c2cn3c(-c4ccc(Oc5ccccc5)cc4)cnc3cn2)cc1 99.7%
COc1ccc(C(=O)Nc2ccccc2C(=O)N/N=C/c2ccc(O)c(OC)c2)cc1 83.7%
OC(CNCC1CCCO1)Cn1c2ccc(Br)cc2c2cc(Br)ccc21 (configuration not stated) 104%
CC(C)OC(=O)c1ccc(NCc2cc(O)ccc2O)cc1Cl 64%
O=C(Nc1ccccc1)c1nnsc1S(=O)(=O)c1ccc(Cl)cc1 67.4%
CCCc1cc(=O)[nH]c(SCC(=O)c2c(N)n(CC(C)C)c(=O)n(C)c2=O)n1 54.7%
CC(NC(=O)Nc1ccccc1)C(c1cccs1)N1CCN(c2ccccc2)CC1 (configuration not stated) 66.2%

inhibition, inactive:
COC(=O)c1cc(NC(=O)Cc2ccccc2[N+](=O)[O-])ccc1Cl -2.09%
Cc1ccc(C(=O)N/C(=C\c2ccco2)C(=O)NC2CCS(=O)(=O)C2)cc1 (configuration not stated) 16.9%
O=C(NCC(=O)N1CCN(c2ccccc2F)CC1)c1cccs1 -57%
CCOc1ccc(-n2c(SCC(=O)NC3CCS(=O)(=O)C3)nnc2-c2cccnc2)cc1 (configuration not stated) -3.16%
COC(=O)c1cc(C(=O)N(Cc2ccccc2)c2ccccn2)cc([N+](=O)[O-])c1 5.92%
NC(=O)CC[C@@H]1NC(=O)[C@H](CO)NC(=O)c2cc([N+](=O)[O-])cc(I)c2NCC[C@@H](C(N)=O)NC1=O 4.02%
Cc1ccccc1-c1n[nH]c(=S)n1/N=C/c1ccc(-c2ccccc2Br)o1 13.5%
CC(NC(=S)Nc1ccccc1)C(c1cccs1)N1CCOCC1 (configuration not stated) 14.7%
O=C(NCc1cccnc1)c1cc(C2CCCN(C(=O)C3CCCCC3)C2)on1 (configuration not stated) 3.87%
O=c1c2cc(Br)ccc2nc(-c2cccc(Cl)c2)n1O 31.2%
COc1ccc(CC(=O)Nc2c(C(N)=O)oc3ccccc23)cc1 8.96%
CCCNC(=O)c1cc(C2CCCCN2S(=O)(=O)c2cn(C)cn2)on1 (configuration not stated) -3.04%
O=C1CCN(Cc2ccccc2)CCN1[C@H](CSc1ccccc1)c1ccccc1 -23.1%
O=C(CNC(c1ccccc1)c1ccccc1)Nc1ccc(F)cc1 6.17%
O=C1NC(c2ccccc2)=NC1(Nc1ccccn1)C(F)(F)F (configuration not stated) -4.5%
CC(C)CN1CCC1(C)C(=O)Nc1ccc(OC(F)F)cc1 (configuration not stated) 3.35%
C/C(=N\Nc1nc(Nc2ccccc2)nc(N2CCOCC2)n1)c1cccs1 7.28%
COc1cccc(-c2cnc3c(NC(C)=O)cc(-c4cc(F)ccc4OC)cn23)c1 23.8%
O=C(NCc1ccco1)c1cccc(-c2ccc3nncn3c2)c1 6.82%
Cc1cc(N/C=C\C(=O)c2ccc(Cl)c(Cl)c2)no1 -233%
C=CC[C@@H](CC(=O)N[C@H](CO)Cc1ccccc1)C(=O)N[C@H](C)COC(=O)[C@@H](CC=C)Cc1ccc(F)cc1 12.6%
COc1ccc(CN2CCC(C)(Oc3cccc(F)c3)C2)c2ccccc12 (configuration not stated) -19.4%
COc1cc(OC)cc(-c2sc3ccc(OC)cc3c2-c2ccc3cc[nH]c3c2)c1 2.15%
CC1=C(C(=O)N(C(C)C)C(C)C)CC(CC(=O)NCCCCc2ccccc2)C(=O)N1CCC1=CCCCC1 (configuration not stated) 18.7%
O=C(CN1C(=O)NC2(CCOc3ccccc32)C1=O)Nc1cccc([N+](=O)[O-])c1 (configuration not stated) 10.4%
Nc1nc2c(ncn2[C@@H]2O[C@H](CNS(=O)(=O)N3CCc4ccccc4C3)[C@@H](O)[C@H]2O)c(=O)[nH]1 5.67%
COc1ccc(C2=NO[C@@H]3C(=O)N(Cc4ccccc4)C(=O)[C@H]23)cc1OC 21.8%
O=C1N=C2SCCN2/C1=C\c1c(Cl)cccc1Cl 2.52%
COc1ccc(Cl)cc1NC(=O)CCS(=O)(=O)c1ccc(Br)cc1 21.8%
CCOP(=O)(OCC)C(Cc1ccccc1)N=C(c1ccccc1)c1ccccc1 (configuration not stated) 41.3%
